PubChem BioAssay (NCATS)
Records with an inconclusive call do not appear. Where a call stands in place of a potency, no number is given. Values without a mark were called inactive. The source made the active and inactive calls. Calls follow the shape of the dose curve; as a rule, active = well fitted curve in the direction sought with a large enough effect; inconclusive = small, poorly fitted or top-dose-only effect, or another doubt; inactive = no such curve, though single readings can be large; an effect the other way counts as inactive or inconclusive.

Columns and labels:
[1] = P-glycoprotein substrates identified in KB-3-1 adenocarcinoma cell line, qHTS therapeutic library screen (AID 1346986); also: nearly all actives have a fitted effect of over 60% in size;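 also: potency is for cytotoxicity meaning loss of cell viability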
In short: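 Viability by CellTiter-Glo after 72 h compound exposure at 37 degree C, 5% CO2. Cytotoxic call: curve class -1.1 to -2.4, maximum response >50%, AC50 < 10 uM, compared across KB-3-1 and P-gp-overexpressing KB-8-5-11.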

[2] = P-glycoprotein substrates identified in KB-8-5-11 adenocarcinoma cell line, qHTS therapeutic library screen (AID 1346987); also: nearly all actives have a fitted effect of over 65% in size; as to activity change, negative = cytotoxicity: series mostly up to about 44 µM
In short: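 In this qHTS, P-gp-rich KB-8-5-11 cells received library compounds across a concentration range. Viability was quantified by luminescence after 72 h at 37 degree C.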
Potency is read from the fitted curve at half-maximal effect.

SMILES	outcome [1]	activity change, negative = cytotoxicity [2]	Potency [1]	Potency [2]
CC1OC(OC2C(C)OC(OC3C(OC(=O)C45CCC(C)(C)CC4C4=CCC6C7(C)CCC(OC8OC(C(=O)O)C(O)C(O)C8OC8OC(CO)C(O)C(OC9OC(C)C(O)C(O)C9O)C8O)C(C)(CO)C7CCC6(C)C4(C)CC5)OC(CO)C(O)C3O)C(O)C2O)C(O)C(O)C1O (stereo not drawn)	inactive [at 9.29 µM]	1.71% [at 9.29 µM]	–	–
Cc1ccc(C(=O)Nc2noc3ccccc23)cc1	–	–	inactive	inactive
O=C(/C=C/c1ccccc1)OC[C@]12O[C@H]1[C@@H](O)[C@@H]1C=CO[C@@H](O[C@@H]3O[C@H](CO)[C@@H](O)[C@H](O)[C@H]3O)[C@@H]12	–	–	inactive	inactive
OC[C@H]1O[C@@H](OC(CCCCc2ccc(O)cc2)CCc2ccc(O)cc2)[C@H](O)[C@@H](O)[C@@H]1O (stereo partly drawn)	–	–	inactive	inactive
CCNC(=O)Nc1ccc(-c2nc3c(c(N4CCOC[C@@H]4C)n2)CCN(c2ncccn2)C3)cc1	–	–	58 nM (active)	259 nM (active)
CC(=O)OC1C[C@@]2(C)[C@@H](CC[C@@H](C)[C@]23Cc2c(O)cc4c(c2O3)CNC4=O)C(C)(C)[C@@H]1O (stereo partly drawn)	–	–	inactive	inactive
C=C[C@@H]1[C@H](O[C@@H]2O[C@H](CO)[C@@H](O)[C@H](O)[C@H]2O)OC=C(C(=O)O)[C@H]1CCOC(=O)/C=C/c1ccc(O)c(O)c1	–	–	inactive	inactive
CCS(=O)(=O)N1CCN(c2ccc(Nc3ncc(C(N)=O)c(NC4CC4)n3)cc2)CC1	–	–	4610 nM (active)	7310 nM (active)
O=C(O)c1cc(-c2c(-c3ccccc3)nn3ccccc23)n[nH]c1=O	–	–	inactive	inactive
